Assay outcomes: PubChem, several laboratories
Hits are enriched below; roughly 4.6% of the tested compounds scored in any of these assays.
HIF-2a inh: HIF-2a reporter inhibitors, primary screen, luminescence, 786-0 RCC cells; inhibition, % at 18.8 µM; 786-0 RCC cells HIF-2a reporter, luciferase luminescence, overnight; 360,000 compounds, 0.72% hits; AID 624352, 2012;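 active means inhibition of the luminescence signal of 40% or more relative to plate controls, in a single-dose primary screen at 18.75 µM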
KKLEB cytotox: cytotoxicity in KKLEB CF airway cells, primary screen, cytotoxicity control for CF NF-kB inhibitor project, cell-based, uHTS, fluorescence assay plates; KKLEB CF airway cells viability, ATPlite luminescence, overnight; active compounds read low; cells stimulated with P. aeruginosa culture filtrate; activity change (cytotoxicity), % at 5 µM; 360,000 compounds, 0.36% hits; AID 602141, 2011;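 active means corrected activity change at or below -50% at 5 µM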
CF NFkB inh: inhibitors of PAF-induced NF-kB signaling, primary screen, cell-based, GFP fluorescence, uHTS; KKLEB NF-kB-GFP reporter, GFP fluorescence overnight; 360,000 compounds, 0.86% hits; inhibition, % at 5 µM;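 active means at least 50% inhibition at 5 µM, scaled per plate between neutral and stimulator controls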;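 further: PAF is a Pseudomonas aeruginosa culture filtrate used as stimulus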
ABHD5 PLIN5 PPI: ABHD5-PLIN5 interaction inhibitors, primary screen, cell lysate, split luciferase complementation, luminescence; Perilipin-5 (Homo sapiens) + 1-acylglycerol-3-phosphate O-acyltransferase ABHD5 (Homo …; Split G. princeps luciferase complementation, 4 h; inhibition, % at 4 µM; 360,000 compounds, 0.78% hits; AID 602281, 2012;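 active means inhibition above the mean inhibition across every tested compound plus 3 SD, cut at about 22% in these data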
Target sequence (Q00G26 whole entry, looked up): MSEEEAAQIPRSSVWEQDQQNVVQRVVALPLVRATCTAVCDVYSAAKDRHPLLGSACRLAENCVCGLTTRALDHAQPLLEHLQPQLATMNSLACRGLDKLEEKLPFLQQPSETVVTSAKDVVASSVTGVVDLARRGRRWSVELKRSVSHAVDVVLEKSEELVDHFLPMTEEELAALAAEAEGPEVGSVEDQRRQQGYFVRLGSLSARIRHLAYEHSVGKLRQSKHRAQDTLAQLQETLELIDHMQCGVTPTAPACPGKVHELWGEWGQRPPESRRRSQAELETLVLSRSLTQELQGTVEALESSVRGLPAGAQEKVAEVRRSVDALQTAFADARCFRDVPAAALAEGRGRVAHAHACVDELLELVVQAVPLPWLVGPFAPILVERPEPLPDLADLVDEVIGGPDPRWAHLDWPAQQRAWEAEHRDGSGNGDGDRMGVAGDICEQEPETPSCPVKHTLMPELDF
Target sequence (Q8WTS1 whole entry, looked up): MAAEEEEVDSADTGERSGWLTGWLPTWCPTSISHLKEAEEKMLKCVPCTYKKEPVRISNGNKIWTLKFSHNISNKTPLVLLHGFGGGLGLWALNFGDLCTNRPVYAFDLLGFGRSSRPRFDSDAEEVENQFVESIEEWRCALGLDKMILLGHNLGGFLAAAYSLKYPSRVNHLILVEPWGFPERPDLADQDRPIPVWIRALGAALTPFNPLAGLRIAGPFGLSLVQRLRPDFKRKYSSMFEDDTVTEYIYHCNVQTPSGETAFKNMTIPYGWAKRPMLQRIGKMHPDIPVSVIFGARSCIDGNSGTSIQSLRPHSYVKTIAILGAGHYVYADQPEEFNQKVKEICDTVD
Mdm2-MdmX inh: inhibitors of human Mdm2-MdmX association, primary screen, cell-based, luminescence, split luciferase, SaOS-2, uHTS | SaOS-2 split-luciferase Mdm2/MdmX complementation | inhibition, % at 8 µM | 330,000 compounds, 3% hits | AID 485346, 2010;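 active means inhibition of at least 50% at 8 µM in the primary screen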
Peg3 promoter: Peg3 promoter-driven luciferase inhibitors, primary screen, cell-based, HeLa, luciferase luminescence; HeLa PEG-Prom luciferase reporter, overnight; inhibition, % at 20 µM; 360,000 compounds, 1.7% hits; AID 588405, 2011;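 active means inhibition of at least 50% at 20 µM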
HIF-2a conf: HIF-2a reporter inhibitor retest, confirmation, luminescence, 786-0 RCC cells | shares compounds with HIF-2a inh | HIF-2a luciferase reporter luminescence, overnight | inhibition, % at 18.8 µM | 1,800 compounds, 56% hits | AID 651580, 2012;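 active means mean inhibition across four replicates of at least 40 percent at the single tested concentration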
HIF-1a cs: HIF-1a luciferase reporter signal reduction – MiaPaCa-2 cells, single concentration, counter-screen for HIF-2a inhibitor project, confirmation; AID 651589, 2012; inhibition, % at 18.8 µM; MiaPaCa-2 HIF-1a luciferase reporter, desferoxamine, overnight; shares compounds with HIF-2a inh; 1,800 compounds, 72% hits;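 active means mean inhibition of the reporter signal across four replicates at the single tested dose of 50% or more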
Hits are given with their value; – = inactive; · = not tested or not shown.

SMILES | HIF-2a inh | KKLEB cytotox | CF NFkB inh | ABHD5 PLIN5 PPI | Mdm2-MdmX inh | Peg3 promoter | HIF-2a conf | HIF-1a cs
COC(=O)c1cc(=O)n(Cc2ccc(F)cc2)c(=Nc2ccccc2)s1 | 53 | – | – | – | – | 55 | – | –
Cc1sc2ncnc(N3CCC(C(=O)Nc4cc(S(C)(=O)=O)ccc4Cl)CC3)c2c1C | 41 | – | – | – | – | – | – | 74
COc1ccc(CNC(=O)CCc2c(C)nc3cc(-c4ccccc4OC)nn3c2C)cc1 | 49 | – | – | – | – | – | 58 | –
CC(=O)N1C[C@H]2CON(C)[C@H]2C[C@H]1c1ccc(-c2cccnc2)cc1 | – | – | – | – | · | – | · | ·
COc1ccccc1-c1cc2nc(C)c(CCC(=O)NCc3ccco3)c(C)n2n1 | 49 | – | – | – | – | – | 55 | –
Cc1nc2cc(-c3cccc(F)c3)nn2c(C)c1CCC(=O)NC(C)CCc1ccco1 (stereo not drawn) | 73 | – | – | – | – | – | 82 | 72
CCc1nc2c(OCc3ccccc3C(=O)OC)cccn2c1N(C)C(=O)CC(C)C | – | – | – | – | · | – | · | ·
COc1ccc(/C=N/NC(=O)c2ccc(Br)cc2)cc1Cn1cc(Cl)cn1 | – | – | – | – | – | – | · | ·
COc1ccc(-c2cc3nc(C)c(CCC(=O)NCc4ccc(F)cc4)c(C)n3n2)c(OC)c1 | – | – | – | – | – | – | · | ·
Nc1ccc(C(=O)N2CCCC2)cc1 | – | – | – | – | – | – | · | ·
O=C(NCC(c1ccco1)N1CCOCC1)C1CCCCC1 (stereo not drawn) | – | – | – | – | – | – | · | ·
CCOc1cccc(C(=O)Nc2ccc(NC(=O)c3cc4ccccc4o3)c(OC)c2)c1 | – | – | – | – | – | – | · | ·
Cc1ccc(NC(=O)c2cc(N3C(=O)C=CC3=O)ccc2N2CCOCC2)cc1Cl | 48 | – | – | – | · | 93 | 68 | –
COc1ccc(-c2n[nH]c(C)c2-c2cscn2)c(O)c1 | – | – | – | – | – | – | · | ·
COc1cc2c(cc1OC)CN(CC(=O)Nc1cccc(C(F)(F)F)c1)CC2 | – | – | – | – | – | – | · | ·
CCOc1ccc(C(=O)CSCCC(=O)O)cc1 | 78 | – | – | – | – | – | 82 | 61
CC(=O)Nc1ccc(OCC(=O)c2ccc(C)cc2C)cc1 | 64 | – | – | – | – | – | 85 | –
COc1ccccc1-c1cnc(C(O)c2ccc(Cl)c(Cl)c2)[nH]1 (stereo not drawn) | – | – | – | – | · | – | · | ·
CCOC(=O)COc1c(Br)cc(/C=C2\SC(=O)N(CC(=O)N3CCCC3)C2=O)cc1OC | 49 | – | – | – | – | – | – | –
CCN(CC(=O)Nc1c(F)cccc1F)C(=O)c1ccc(=O)n(C)n1 | – | – | – | – | · | – | · | ·
CCOc1ccc(-c2c(C#N)c(N)nc3sc(C(=O)c4ccccc4)c(N)c23)cc1 | 72 | – | – | – | – | – | – | 63
Cc1ccc(C2=CC(=O)C[C@H](c3ccc4c(c3)OCO4)C2)cc1 | – | – | – | – | – | – | · | ·
Clc1ccc2nnnc(-c3ccccc3)c2c1 | 83 | – | – | – | · | – | 71 | 103
COc1ccccc1C(=O)N1CCN(C(=O)[C@H]2O[C@@H](n3ccc(=O)[nH]c3=O)[C@H](O)[C@@H]2O)CC1 | – | – | – | – | · | – | · | ·
O=C(NCCC1=CCCCC1)c1cc(COc2c(F)cccc2F)on1 | – | – | – | – | – | – | · | ·
SMILES | HIF-2a inh | KKLEB cytotox | CF NFkB inh | ABHD5 PLIN5 PPI | Mdm2-MdmX inh | Peg3 promoter | HIF-2a conf | HIF-1a cs
COc1ccc(S(=O)(=O)NC(=O)C2(C)CCN2C(=O)C2(c3ccccc3)CC2)cc1 (stereo not drawn) | – | – | – | – | · | – | · | ·
CC(C)C(=O)N1CCN(c2ccc(NC(=O)c3ccc4c(c3)OCCO4)cc2)CC1 | 42 | – | – | – | – | – | – | –
Cc1nc2cc(-c3ccccc3)nn2c(C)c1CCC(=O)NCc1ccco1 | 69 | – | – | – | – | – | 79 | –
CCN1CCN(c2ccc(NC(=O)c3ccc([N+](=O)[O-])o3)cc2Cl)CC1 | 64 | – | 89 | – | · | 102 | 49 | 58
CSC1=NC=C(C#N)C2=NC(c3c(Cl)cccc3Cl)NN12 (stereo not drawn) | 65 | – | – | – | · | – | – | –
O=C(CCCc1nc2ccccc2s1)Nc1nccs1 | – | – | – | – | – | – | · | ·
Cc1cccc(OCC(=O)Nc2ccc3c(C)cc(=O)oc3c2)c1 | – | – | – | – | – | – | · | ·
Cc1ccccc1C(=O)N1CCN(c2ccc(NC(=O)c3ccc4c(c3)OCCO4)cc2)CC1 | 60 | – | – | – | – | – | – | 72
O=c1c(Cl)c(Cl)cnn1-c1ccccc1 | 94 | -81 | 97 | – | · | 115 | 98 | 104
CCOc1ccccc1NC(=O)N1CCC(C(=O)c2ccc(F)cc2)CC1 | 41 | – | – | – | – | – | – | –
O=C(O)CCn1cc(/C=C/C(=O)c2ccc(Cl)cc2)c(-c2ccc(Br)cc2)n1 | 54 | – | – | – | · | – | – | –
O=[N+]([O-])c1ccc(Oc2cccc3cccnc23)c([N+](=O)[O-])c1 | 41 | – | – | – | – | – | – | –
COC(=O)c1cc2c([nH]c1=O)CCCC2=O | – | – | – | – | · | – | · | ·
COc1ccccc1NS(=O)(=O)c1cccc(NS(=O)(=O)c2cc(C(=O)O)ccc2OC)c1 | – | – | – | – | – | – | · | ·
CCOC(=O)c1c(NC(=O)Cc2cccs2)sc(C(=O)NC2CCCC2)c1C | – | – | – | – | – | – | · | ·
Cc1ccccc1OCC(=O)O/N=C(\N)Cc1cccs1 | – | – | – | – | – | – | · | ·
COc1cc(C2C(C#N)=C(N)N(N(C)C)C3=C2C(=O)CCC3)ccc1O (stereo not drawn) | – | – | – | – | · | – | · | ·
O=C(Nc1ccc(S(=O)(=O)N2CCOCC2)cc1)c1ccc([N+](=O)[O-])o1 | 67 | – | 78 | – | – | 101 | – | 78
O=C(CN1C(=O)S/C(=C/c2cccs2)C1=O)N1CCCC1 | – | – | – | – | – | – | · | ·
